# Most compounds without a hit are left out; they make up all but 11% or so of the library.
# ALDH1A1 inh-1: inhibitors of human aldehyde dehydrogenase 1A1; AID 1030; 7.3% of 220,000 active; P00352; Purified ALDH1A1, NADH fluorescence, propionaldehyde substrate; Potency, µM (titrated, usually from 75.3 µM), for inactives: at the top dose activity, negative = inhibition, usual class: inhibitors; active = well fitted inhibition curve with a large enough effect, not every such curve was filed as active; inconclusive = small, poorly fitted or top-dose-only effect, or another doubt; inactive = no such curve, though single readings can be large or run the other way;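 note: potency is the fitted concentration of half-maximal effect; plate controls were no enzyme wells and a reference inhibitor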
# HTT aggregate: inhibitors of mutant huntingtin aggregate formation in PC12 cells | PC12 HttQ103-GFP aggregates, Acumen cytometry, 40 h | Potency, µM (top dose mostly 46.1 µM), without a hit: at the highest dose activity change, negative = inhibition, hits mostly inhibitors | 1.1% of 220,000 active | AID 1688; note: potency is the fitted concentration of half-maximal effect; % is set by controls: 0 for no effect and ±100 for the full control effect; nearly all actives have a fitted effect of over 60% in size
#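 PC12 cells with ecdysone-inducible HTT exon1 Q103-GFP, induced by 100 nM tebufenozide, given compounds in a concentration series. GFP aggregates (1–25 um, 6 SD above background) counted in lysates by laser-scanning cytometry, 488 nm excitation.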
# PNC inhibitor: blocks assembly of the perinucleolar compartment; PC3M PTB-GFP, PNC prevalence imaging, 16 h; active compounds read low; activity change (PNC), negative = inhibition, % at 10 µM; 3.1% of 140,000 active; AID 2417;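 active = readout at or below -70, meaning at least 70% loss of cells showing the perinucleolar compartment, a nuclear body marking cancer cells; inconclusive = readout between -30 and a set limit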;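 note: plate controls were DMSO wells for no effect and camptothecin positive control wells for full effect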
#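 Compounds are pinned in duplicate onto adhered PC3M cells stably expressing GFP-tagged PTB and incubated 16 h at 37 C. Cells are then fixed, nuclei stained with Hoechst, and PNC-positive cells counted.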
# HTT ATP protect: cytoprotection in Huntington HTT-Q103 PC12 cell model. PC12 HTT-Q103 induced, cytoprotection, ATP luminescence, 40 h. Potency, µM (titrated, usually from 56.4 µM), for the others: cytoprotection (ATP increase), hits mostly activators. 0.14% of 230,000 active. AID 1471; note: potency is the fitted concentration of half-maximal effect; % of control where 0% means no effect; nearly all actives have a fitted effect of over 45% in size
#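 Stable PC12 Q103-GFP cells in serum-supplemented, phenol red-free DMEM; induction by tebufenozide at 100 nM final; compound dose series; cell viability quantified luminescently from ATP.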
# CBFb RUNX1 block: inhibitors of human CBF-beta and RUNX1 interaction | Potency, µM (series often up to 59.8 µM), without a hit: at the highest dose activity, negative = inhibition, actives largely listed as inhibitors | 230,000 tested, under 10 active | AlphaScreen CBFb-His/RUNX1-biotin binding, biochemical | Q01196+Q13951; note: % of control where 0% means no effect
#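 AlphaScreen binding: CBFb-His and RUNX1-biotin (30 nM each) preincubated 20 min, compound added for 15 min, then nickel and streptavidin beads for 90 min, all at room temperature. Disruption of the interaction by any mechanism counts as activity.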
# HPGD block: blocks human HPGD enzyme activity. P15428. 4.3% of 150,000 active. Potency, µM, inactives show top-dose activity change, negative = inhibition, most hits filed as inhibitors. AID 894. purified HPGD, NADH fluorescence kinetic, PGE2 substrate; active = well fitted inhibition curve with a large enough effect, not every such curve was filed as active; inconclusive = small, poorly fitted or top-dose-only effect, or another doubt; inactive = no such curve, though single readings can be large or run the other way; note: potency is the fitted concentration of half-maximal effect; % is set by controls: 0 for no effect and ±100 for the full control effect
# Target sequence (P15428 whole entry, looked up): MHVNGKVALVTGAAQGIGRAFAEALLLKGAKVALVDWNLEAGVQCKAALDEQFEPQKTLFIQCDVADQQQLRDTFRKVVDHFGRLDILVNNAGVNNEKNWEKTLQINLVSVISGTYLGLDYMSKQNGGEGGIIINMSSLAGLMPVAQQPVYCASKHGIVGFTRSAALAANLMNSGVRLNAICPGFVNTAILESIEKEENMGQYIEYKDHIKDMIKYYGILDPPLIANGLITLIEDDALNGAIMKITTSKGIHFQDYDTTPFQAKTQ
#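 20 nM HPGD preincubated 15 min at room temperature with compound in 50 mM Tris-HCl pH 8, 0.01% Tween 20. Started with 1 mM NAD+ and 30 uM prostaglandin E2; NADH fluorescence (360/450 nm) read 5 times over 30-s intervals, last minus first.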
# ALDH1A1 inh-2: Inhibits human ALDH1A1, confirmation and counter-screen | shares compounds with ALDH1A1 inh-1 | Potency, µM (doses to about 57.1 µM), for inactives: top-dose activity change, negative = inhibition, hits mostly inhibitors | purified ALDH1A1, NADH fluorescence, propionaldehyde/NAD+ | AID 493210 | 90% of 90 active; calls by dose curve
# Active calls of the source: *; ? = inconclusive; / = no result shown; [ ] = another dose, or the depositor's remark. Unless noted, calls come from the whole dose curve; as a rule, active = well fitted curve in the direction sought with a large enough effect; inconclusive = small, poorly fitted or top-dose-only effect, or another doubt; inactive = no such curve, though single readings can be large; an effect the other way counts as inactive or inconclusive.
SMILES,ALDH1A1 inh-1,HTT aggregate,PNC inhibitor,HTT ATP protect,CBFb RUNX1 block,HPGD block,ALDH1A1 inh-2
O=C(CSc1nnnn1-c1ccccc1Cl)Nc1ccc2c(c1)OCCO2,0.22µM*,-11%,-15,-3%,8%,-6%,0.25µM*
O=C(NCC(=O)N(c1cccnc1)C(C(=O)NC1CCCC1)c1ccc(F)cc1)c1ccco1 (centres undefined),6%,4%[9.22 µM],/,-38%,-1%,/,/
Cc1c(C(=O)NCCSCc2ccco2)cccc1[N+](=O)[O-],-5%,14%,-20,27%[10 µM],1%,-20%,/
CCOC(=O)c1cnn2c(C(F)(F)F)cc(-c3ccccc3)nc12,-10%,2%,15,-5%,8%,?,/
C[N+](C)(C)c1nc(N)nc2c1ncn2[C@H]1O[C@@H](CO)[C@@H](O)[C@H]1O,1%[13.5 µM],/,/,6%[10 µM],/,-12%,/
Cc1ccc(C)c(N2CCN(C(=O)CCNC(=O)Cn3ccc4ccccc4c3=O)CC2)c1,1%,-24%,-10,6%,-10%,?,/
O=C(CC1(O)C(=O)N(Cc2ccccc2)c2ccccc21)c1ccncc1 (centres undefined),0.071µM*,-2%,6,-10%,-5%,-20%,0.25µM*
COc1ccc(OC)c(-n2nnnc2SCC(=O)Nc2nc(C)c(C)s2)c1,?,-15%,7,-3%,-1%,-14%,1.8µM*
CO/N=C(\C(=O)NC1C(=O)N2C(C(=O)OCOC(=O)C(C)(C)C)=C(/C=C\c3scnc3C)CSC12)c1csc(N)n1 (centres undefined),0.35µM*,/,/,-3%,-8%,?,0.79µM*
COc1ccc(-n2c(Cc3cccs3)nnc2SCC(=O)Nc2ccc3c(c2)OCCO3)cc1,2µM*,7%,9,-15%[0.074 µM],-12%,-2%,0.56µM*
O=C1C2C3C=CC(C3)C2C(=O)N1/N=C/c1cn(Cc2ccccc2)c2ccccc12 (centres undefined),10%,4%,27,18%,-2%,-5%,/
O=C(CSc1nc(-c2ccccc2)c(-c2ccccc2)[nH]1)N1CCN(S(=O)(=O)c2ccccc2)CC1,?,-22%,34,-37%,?,?,/
Cc1ccc(CN2CCN(Cc3ccc4cc(F)ccc4n3)CC2CCO)o1 (centres undefined),?,14%[9.22 µM],/,-11%[10 µM],?,/,/
Cc1cccc2c1N(CCCOc1ccccc1)C(=O)C2=O,0.035µM*,7%,26,-24%,-2%,28µM*,0.045µM*
O=C(CCNc1ccc(Cc2ccncc2)cc1)c1cccc([N+](=O)[O-])c1,0.4µM*,-17%,/,2%,?,/,0.5µM*
COC(=O)c1ccsc1NC(=O)CSc1nnnn1-c1ccccc1SC,0.13µM*,-18%,25,-1%,4%,-25%,0.32µM*
COc1ccc(-n2c(Cc3cccn3C)nnc2SCC(=O)Nc2ccc(C)cc2)cc1,?,14%,?,5%[10 µM],-14%,-6%,/
C[C@H](Cc1ccc(O)c(O)c1)[C@@H](C)Cc1ccc(O)c(O)c1,0.16µM*,/,/,23%,?,3.2µM*,2.2µM*
CC(C)(C)NC(=O)NC(=O)CN1CCCCCCC1,?,15%,/,-33%,6%,/,/
CCCCCSc1nc2c(c(=O)[nH]c(=O)n2C)n1CCc1ccccc1,0.71µM*,-2%,?,-6%[10 µM],8%,-17%,1.3µM*
COC(=O)N1CCC2(CCCN(c3ncccn3)C2)CC1,-1%,/,/,-7%,/,-13%,/
O=C(OC1CCOC1=O)c1cc(-c2cccc(Br)c2)nc2ccccc12 (centres undefined),-5%,-5%,/,-66%,9%,/,/
CC1CC(C)CN(C(=O)CNS(=O)(=O)c2ccc(Br)s2)C1 (centres undefined),-2%,18%,62,27%,3%,-6%,/
CS(=O)(=O)c1ccc(Cn2c3c(c4cc(F)cc(F)c42)CCC[C@H]3CC(=O)O)cc1,0.11µM*,/,/,?,4%[21.7 µM],34%,0.35µM*
